PubChem BioAssay (EPA / NIEHS)
Values joined by “and” are separate entries in the source; they are usually repeats but may differ in a detail not shown here. Equal values may be shown once. Some compounds were tested as several samples or in several runs, with calls that do not always agree. Active and inactive are the calls of the source. How the source made its calls: active means hit-call score of the fitted dose curve at least 0.9, where 1 is the maximum; inactive means score below 0.9.

How the values were obtained:
[1] = read-out: Interleukin-1 alpha (IL1a), IL1A (gene 3552); assay: BSK_IMphg_IL1a: BioMAP Diversity Plus: IMphg Assay for Interleukin-1 alpha (IL1a) Biomarker Activity (AID 2284290); settings: primary human endothelial cells with macrophages
Method in brief: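 IL-1α is quantified by ELISA at 24 h in the endothelial/macrophage IMphg co-culture, with gain of signal fitted relative to DMSO. Parallel SRB total-protein staining flags overt toxicity.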

[2] = read-out: E-selectin (Homo sapiens) (UniProt P16581); assay: BSK_IMphg_ESelectin: BioMAP Diversity Plus: IMphg Assay for Eselectin Biomarker Activity (AID 2284291); settings: primary human endothelial cells with macrophages
Method in brief: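 Analysed against DMSO baseline in the positive fitting direction, this endpoint is an ELISA read of E-selectin. It comes from human venular endothelial cells co-cultured with macrophages, sampled 24 h post-dose.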

[3] = BSK_IMphg_SRB: Viability Assessment in the BioMAP Diversity Plus: IMphg Assay (AID 2284292); settings: primary human endothelial cells with macrophages;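 further: measured one day after compound addition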
Method in brief: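 SRB viability endpoint: cultures of human endothelial cells plus macrophages fixed with 10% TCA, stained with 0.1% SRB, read at 560 nm 24 h post-dosing. Only gain-of-signal fitted, relative to DMSO.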

[4] = read-out: Macrophage colony-stimulating factor (MCSF), CSF1 (gene 1435); assay: BSK_IMphg_MCSF: BioMAP Diversity Plus: IMphg Assay for Macrophage colony-stimulating factor (MCSF) Biomarker Activity (AID 2284293); settings: primary human endothelial cells with macrophages
Procedure: BSK_IMphg is a cell-based, multiplexed-readout assay that uses venular endothelial cells and macrophages, a human vascular primary cell, with measurements taken at 24 hours after chemical dosing in a microplate: 96-well plate.BSK_IMphg_MCSF is an assay component measured in the BSK_IMphg assay. It measures M-CSF antibody related to regulation of gene expression using ELISA technology.Data from the assay component BSK_IMphg_MCSF was analyzed at the endpoint, BSK_IMphg_MCSF, in the positive analysis fitting direction relative to DMSO as the negative control and baseline of activity. Using a type of binding reporter, gain or loss-of-signal activity can be used to understand protein changes. To generalize the intended target to other relatable targets, this assay endpoint is annotated to the 'cytokine' intended target family, where the subfamily is 'colony stimulating factor'.
(§1) The levels of cell surface (or secreted, indicated by the prefix "s") biomarker endpoints were measured by ELISA. Overt cytotoxicity to cells in confluent adherent cultures (all systems other than the BT system) was assessed by measuring total protein levels using sulforhodamine B (SRB) staining in parallel cultures at the time of biomarker measurements, indicated as SRB endpoints. For proliferation assays for adherent cell types, individual cell types are cultured at sub-confluence and relative cell numbers quantified by SRB staining at time points optimized for each system (48 h: 3C and CASM3C systems; 72 h: BT and HDF3CGF systems; 96 h: SAg system). SRB was performed by staining cells with 0.1% SRB after fixation with 10% TCA and reading wells at 560 nm.Viability and proliferation of PBMC (T cells) was quantified by Alamar Blue reduction for the SAg and BT systems. For PBMC viability (referred to as PBMC Cytotoxicity within the assay endpoint names), cells were plated (75,000/well in a 96-well plate) and then chemical samples added for 1 h before addition of activators, SEB and TSST-1 (20 ng/mL final concentration each). Cells were incubated for 90 h. Then, Alamar Blue (20 uL/well) (Invitrogen, Cat DAL1100) was added for 6 h, and the plates were read with a fluorescence microplate reader at 546/580 nm (excitation/emission). For PBMC proliferation, cells were plated and activated as above but incubated for only 16 h prior to addition of Alamar Blue. Plates were read after 6 h.

[5] = read-out: Interleukin-10 (IL10), IL10 (gene 3586); assay: BSK_IMphg_IL10: BioMAP Diversity Plus: IMphg Assay for Interleukin-10 (IL10) Biomarker Activity (AID 2284294); settings: primary human endothelial cells with macrophages
Method in brief: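 IL-10 read by ELISA after 24 h chemical exposure of primary human venular endothelial cell/macrophage cocultures, with DMSO as baseline. Parallel SRB staining (560 nm) gauged overt cytotoxicity.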

[6] = BSK_IMphg_SRB.Mphg: Macrophage Viability Assessment in the BioMAP Diversity Plus: IMphg Assay (AID 2284295); settings: primary human endothelial cells with macrophages
Procedure: BSK_IMphg is a cell-based, multiplexed-readout assay that uses venular endothelial cells and macrophages, a human vascular primary cell, with measurements taken at 24 hours after chemical dosing in a microplate: 96-well plate.BSK_IMphg_SRB.Mphg is an assay component measured in the BSK_IMphg assay. It measures […] related to cell death using Sulforhodamine staining technology.Data from the assay component BSK_IMphg_SRB.Mphg was analyzed at the endpoint, BSK_IMphg_SRB.Mphg, in the positive analysis fitting direction relative to DMSO as the negative control and baseline of activity. Using a type of viability reporter, gain or loss-of-signal activity can be used to understand protein changes. To generalize the intended target to other relatable targets, this assay endpoint is annotated to the 'cell morphology' intended target family, where the subfamily is 'cell conformation'.
as §1

[7] = read-out: Thrombomodulin, THBD (gene 7056); assay: BSK_LPS_Thrombomodulin: BioMAP Diversity Plus: LPS Assay for Thrombomodulin Biomarker Activity (AID 2284296); settings: primary human HUVEC with PBMC
Method in brief: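 Thrombomodulin on the surface of LPS-activated endothelial/PBMC co-cultures was quantified by ELISA at 24 hours post-dosing, with DMSO as baseline. Parallel SRB total-protein staining flagged overt cytotoxicity.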

[8] = IUF_NPC2c_oligodendrocyte_migration_120hr: Leibniz Research Institute for Environmental Medicine (IUF) 120-hour Neural Progenitor Cell Migration Assay for Oligodendrocyte Migration (NPC2c) (AID 2284297);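 further: O4-positive oligodendrocyte migration distance divided by radial glia migration distance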
Method in brief: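 Primary hNPC spheres migrating on extracellular matrix, exposed five days to a 7-point dilution series with solvent control. Oligodendrocyte migration was scored by high-content imaging of O4 immunostaining and expressed relative to radial glia distance.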

[9] = IUF_NPC2a_radial_glia_migration_120hr: Leibniz Research Institute for Environmental Medicine (IUF) 120-hour Neural Progenitor Cell Migration Assay for Radial Glia Migration (NPC2a) (AID 2284298)
Method in brief: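 In this multiplexed test, fetal hNPC spheres migrate radially on poly-D-lysine/laminin in N2 medium (37C, 5% CO2, pH 7.2-7.6) under continuous compound exposure over five days. Migration is scored at 120 h from automated Hoechst nuclear imaging.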

[10] = IUF_NPC2a_radial_glia_migration_72hr: Leibniz Research Institute for Environmental Medicine (IUF) 72-hour Neural Progenitor Cell Migration Assay for Radial Glia Migration (NPC2a) (AID 2284299)
Method in brief: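 Radial glia migration (µm, sphere core edge to migration front, four directions averaged) from brightfield images at 72 h; hNPC spheres differentiating on PDL/laminin in N2 medium, compound exposure at 7 concentrations from plating.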

Measured: AC50

E-selectin (Homo sapiens), sequence (P16581 whole entry, looked up): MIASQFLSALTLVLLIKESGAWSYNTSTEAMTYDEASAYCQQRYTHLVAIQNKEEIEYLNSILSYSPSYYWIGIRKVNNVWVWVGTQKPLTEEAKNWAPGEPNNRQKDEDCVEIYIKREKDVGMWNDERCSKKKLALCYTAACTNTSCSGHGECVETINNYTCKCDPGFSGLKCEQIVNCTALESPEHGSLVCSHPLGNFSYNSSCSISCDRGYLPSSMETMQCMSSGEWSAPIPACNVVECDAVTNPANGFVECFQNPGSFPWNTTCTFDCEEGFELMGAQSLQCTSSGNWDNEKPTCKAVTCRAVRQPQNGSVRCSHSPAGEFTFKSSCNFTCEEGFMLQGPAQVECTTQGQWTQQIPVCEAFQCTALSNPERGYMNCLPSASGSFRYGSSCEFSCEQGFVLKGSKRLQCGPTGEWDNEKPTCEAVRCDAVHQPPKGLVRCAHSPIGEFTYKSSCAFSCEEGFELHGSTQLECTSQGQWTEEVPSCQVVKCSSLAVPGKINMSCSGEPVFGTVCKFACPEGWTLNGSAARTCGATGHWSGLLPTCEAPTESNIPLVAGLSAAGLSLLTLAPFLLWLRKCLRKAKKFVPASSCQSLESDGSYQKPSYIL

O=C(O)C(F)(F)C(F)(F)C(F)(F)C(F)(F)C(F)(F)C(F)(F)C(F)(F)C(F)(F)C(F)(F)F
inactive: [1] | [4]
active: [2] 47.6 µM and 50.2 µM | [3] 53.8 µM and 46.6 µM | [5] 49.6 µM and 45.5 µM | [6] 44.9 µM and 46.2 µM | [7] 51.4 µM and 54.9 µM

CCOP(=S)(OCC)SCSC(C)(C)C
inactive: [8] | [9] | [10]

COc1ccc(O)c(C(C)(C)C)c1
inactive: [7]

O=S(=O)(O)C(F)(F)C(F)(F)C(F)(F)C(F)(F)C(F)(F)C(F)(F)F
active: [2] 37.6 µM | [5] 46.3 µM and 19 µM
inactive: [1] | [2] | [3] | [4] | [6] | [7] | [8] | [9] | [10]

O=S(=O)(O)C(F)(F)C(F)(F)C(F)(F)C(F)(F)F
inactive: all assays above

NS(=O)(=O)C(F)(F)C(F)(F)C(F)(F)C(F)(F)C(F)(F)C(F)(F)C(F)(F)C(F)(F)F
active: [1] 53.6 µM and 52.9 µM | [2] 39.9 µM and 30 µM | [3] 51 µM and 48.3 µM | [4] 30 µM | [5] 48.2 µM and 47.2 µM | [6] 43.4 µM and 48.1 µM | [7] 14.5 µM
inactive: [4] | [7]

CO/C=C(/C(=O)OC)c1ccccc1COc1cccc(C(F)(F)F)n1
active: [8] 34.6 µM | [9] 33 µM | [10] 50 µM

O=C(O)C(F)(F)C(F)(F)C(F)(F)C(F)(F)C(F)(F)C(F)(F)C(F)(F)C(F)(F)F
inactive: [1] | [2] | [3] | [4] | [6] | [7]
active: [3] 44.9 µM | [5] 39 µM and 21.3 µM | [6] 18 µM

O=C(O)C(F)(F)C(F)(F)C(F)(F)C(F)(F)C(F)(F)F
not listed: [8] | [9] | [10]
inactive: all other assays above

C=CC(N)=O
inactive: [8] | [9] | [10]
